About 83,000 compounds went through this panel and 20% of them were active in at least one assay; those are over-represented in the sample as a whole.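 The endpoint reported here, percent growth, reads 100 for growth as untreated, 0 for no net growth and -100 for all cells dead.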 Calls of active or inactive are those of the source. Rule for the calls: active = growth percent below 10; inactive = the rest.
These compounds were tested on HCT-15 colon (assay: NCI-60 one-dose screen, 48 h (100 = growth as untreated, 0 = no growth, -100 = all killed)). Details: 10 µM.
COC(=O)C1OC1c1cc([N+](=O)[O-])ccc1OC (stereo unspecified) was tested, and the growth was 103% (inactive).
With O=c1cn[nH]c2ccc(Br)cc12 the growth was 104% (inactive).
COc1cc(CNC(=O)C2CSC3(C)c4ccccc4C(=O)N23)cc(OC)c1OC (stereo unspecified) was tested, and the growth was 106% (inactive).
O=C1/C=C/[C@@H](O)[C@@H]2C[C@@H](O)C[C@H]2/C=C/CCC[C@H](C(F)(F)F)O1 was tested, and the growth was 6.45% (active).
For O=C1CCn2c1c(O)c1ccccc1c2=O, the growth was 114% (inactive).
With COc1ccc(/C(=N\N)C(=O)c2ccccc2)cc1 (tested in a mixture with another compound) the growth was 91.1% (inactive).
With O=C(CCl)Nc1ccc(Cc2ccc(NC(=O)CCl)cc2)cc1 the growth was -39.7% (active).
For CCOC(=O)C1=CSC2=NC3=C(CCC/C3=C\c3cc(OC)c(OC)c(OC)c3)C(c3cc(OC)c(OC)c(OC)c3)N12 (stereo unspecified), the growth was 57.7% (inactive).
For C=CCSC(CC)(CC)C(=O)NC, the growth was 101% (inactive).
For CCN(CCCNc1cc2c(c(N)c1S(=O)(=O)O)C(=O)c1ccccc1C2=O)c1ccccc1, the growth was 107% (inactive).
Cc1ccc(S(=O)(=O)N/N=C2\CCCc3ccccc32)cc1 was tested, and the growth was 109% (inactive).
With COc1cc(-c2nn(-c3cccc(NC(=O)CCNc4ccc(N5CCOCC5)cc4)c3)cc2-c2ccncc2)ccc1Cl the growth was 14.2% (inactive).
For COc1cc2c(cc1NC(=O)C(Cl)Cl)-c1ccc(NC(=O)C(Cl)Cl)cc1C2, the growth was -7.21% (active).
OCC1OC2C(NC(=S)N2c2ccccc2)C(O)C1O (stereo unspecified) was tested, and the growth was 99.2% (inactive).
For Cc1cc(O)ccc1C1=NN(c2ccc(S(C)(=O)=O)cc2)C(=O)CC1, the growth was 44.9% (inactive).
For Cc1c(Cl)cccc1NC(=O)CN1CCOCC1, the growth was 99% (inactive).
For O=C1c2ccccc2C(=O)c2c1ccc(C(Br)Br)c2Cl, the growth was 44% (inactive).
For CC[C@@H](C(=O)[C@@H](C)[C@@H](O)[C@H](C)[C@@H]1O[C@@H]([C@@H](CC)C(=O)N(CC)CC)CC[C@@H]1C)C1O[C@]2(C=CC(=O)[C@]3(CC[C@@](C)([C@H]4CC[C@](O)(CC)[C@H](C)O4)O3)O2)[C@H](C)C[C@@H]1C (stereo partly specified), the growth was 11% (inactive).
COc1cc(C(=O)n2nc(-c3cc(OC)c(OC)c(OC)c3)nc2N)cc(OC)c1OC was tested, and the growth was 100% (inactive).
For COc1ccc(C(=O)N2C=Cc3ccccc3C2C#N)cc1 (stereo unspecified), the growth was 90.7% (inactive).
For COc1ccc(-c2nn(-c3cccc(Cl)c3)cc2-c2cc(-c3ccccc3)[nH]c(=O)c2C#N)cc1, the growth was 63.8% (inactive).
With CCOC(=O)C1C(C(=O)OCC)C2C(=O)C3C(C(=O)OCC)C(C(=O)OCC)C3C(=O)C12 (stereo unspecified) the growth was 103% (inactive).
With CC1=CC2C(C(O)CC3(C)C2CC(C)C32OCOC23COCO3)C2(C)C/C(=C/O)C(=O)C=C12 (stereo unspecified) the growth was -24.2% (active).
With CCN(CC)CCOc1cccc2c1C(=O)c1ccccc1C2=O the growth was 94.6% (inactive).
Cc1c2cnccc2c(C)c2c1oc1ccccc12 was tested, and the growth was 72.3% (inactive).
In the case of O=C(Nc1ccc(NS(=O)(=O)c2ccc(F)cc2)cc1)C12CC3CC(CC(C3)C1)C2, the growth is reported as 86.8% (inactive).

What follows are compounds tested on HT29 colon in the same assay as above. Details: 10 µM.
In the case of CCc1ccc(-c2ccc(-n3nc(C)c4c(N)nc(Cc5ccccc5)nc43)cc2)cc1, the growth is reported as 78.8% (inactive).
With O=[N+]([O-])c1ccc2ncccc2c1Cl the growth was 9.81% (active).
In the case of Cc1ccc(-n2nnnc2N)c(C)c1, the growth is reported as 123% (inactive).
In the case of Oc1ccc(-c2[nH]c3ccccc3c2-c2nc3ccccc3o2)cc1, the growth is reported as 27.8% (inactive).
For CCc1ccc(C2=NN(c3ccc(S(C)(=O)=O)cc3)C(=O)CC2)cc1, the growth was 11.5% (inactive).
For COc1ccc(-c2nn(-c3cccc(Cl)c3)cc2-c2c(C#N)c(=O)n3[nH]c(-c4ccc(C)cc4)nc3c2C#N)cc1, the growth was 5.33% (active).
For O=C1c2ccccc2C(=O)c2c1ccc(C(Br)Br)c2[N+](=O)[O-], the growth was 46.1% (inactive).
In the case of CCOC(=O)CC(S(=O)(=O)c1ccccc1)S(=O)(=O)c1ccccc1, the growth is reported as 91% (inactive).
In the case of CC(=O)Nc1ccc(S(=O)(=O)c2ccnc3cc(Cl)ccc23)cc1, the growth is reported as 93.7% (inactive).
O=C(Nc1cc([N+](=O)[O-])c2[nH]c(=O)c3ccccc3c2c1)C(F)(F)F was tested, and the growth was 90.4% (inactive).
In the case of COc1cc2c(cc1NC(=O)C(F)(F)F)-c1ccc(NC(=O)C(F)(F)F)cc1C2, the growth is reported as 106% (inactive).
COc1ccc(/C(C#N)=C/c2cccc(OC)c2OC)cc1 was tested, and the growth was 59.8% (inactive).
With C/C(=C/CCC(C)[C@@H]1CC[C@]2(C)C3=C(CC[C@@]12C)[C@@]1(C)CCC(=O)C(C)(C)[C@@H]1CC3)C(=O)O (stereo partly specified) the growth was -65.8% (active).
With N#CC1=CC2CN(Cc3ccccc3)C1C1C(=O)N(c3ccccc3)C(=O)C21 (stereo unspecified) the growth was 103% (inactive).
With COC(=O)C1OC1c1cc([N+](=O)[O-])ccc1OC (stereo unspecified) the growth was 117% (inactive).
For O=c1cn[nH]c2ccc(Br)cc12, the growth was 95.7% (inactive).
In the case of COc1cc(CNC(=O)C2CSC3(C)c4ccccc4C(=O)N23)cc(OC)c1OC (stereo unspecified), the growth is reported as 82.6% (inactive).
With O=C1/C=C/[C@@H](O)[C@@H]2C[C@@H](O)C[C@H]2/C=C/CCC[C@H](C(F)(F)F)O1 the growth was -28.3% (active).
O=C1CCn2c1c(O)c1ccccc1c2=O was tested, and the growth was 108% (inactive).
In the case of COc1ccc(/C(=N\N)C(=O)c2ccccc2)cc1 (tested in a mixture with another compound), the growth is reported as 87.7% (inactive).
In the case of O=C(CCl)Nc1ccc(Cc2ccc(NC(=O)CCl)cc2)cc1, the growth is reported as -39.1% (active).
For CCOC(=O)C1=CSC2=NC3=C(CCC/C3=C\c3cc(OC)c(OC)c(OC)c3)C(c3cc(OC)c(OC)c(OC)c3)N12 (stereo unspecified), the growth was 12.9% (inactive).
In the case of C=CCSC(CC)(CC)C(=O)NC, the growth is reported as 87% (inactive).
With CCN(CCCNc1cc2c(c(N)c1S(=O)(=O)O)C(=O)c1ccccc1C2=O)c1ccccc1 the growth was 104% (inactive).
With Cc1ccc(S(=O)(=O)N/N=C2\CCCc3ccccc32)cc1 the growth was 115% (inactive).
COc1cc(-c2nn(-c3cccc(NC(=O)CCNc4ccc(N5CCOCC5)cc4)c3)cc2-c2ccncc2)ccc1Cl was tested, and the growth was 11.8% (inactive).
In the case of COc1cc2c(cc1NC(=O)C(Cl)Cl)-c1ccc(NC(=O)C(Cl)Cl)cc1C2, the growth is reported as -35.3% (active).
OCC1OC2C(NC(=S)N2c2ccccc2)C(O)C1O (stereo unspecified) was tested, and the growth was 101% (inactive).
For Cc1cc(O)ccc1C1=NN(c2ccc(S(C)(=O)=O)cc2)C(=O)CC1, the growth was 38.9% (inactive).
With Cc1c(Cl)cccc1NC(=O)CN1CCOCC1 the growth was 84.2% (inactive).
O=C1c2ccccc2C(=O)c2c1ccc(C(Br)Br)c2Cl was tested, and the growth was 52.5% (inactive).
CC[C@@H](C(=O)[C@@H](C)[C@@H](O)[C@H](C)[C@@H]1O[C@@H]([C@@H](CC)C(=O)N(CC)CC)CC[C@@H]1C)C1O[C@]2(C=CC(=O)[C@]3(CC[C@@](C)([C@H]4CC[C@](O)(CC)[C@H](C)O4)O3)O2)[C@H](C)C[C@@H]1C (stereo partly specified) was tested, and the growth was 13.1% (inactive).
With COc1cc(C(=O)n2nc(-c3cc(OC)c(OC)c(OC)c3)nc2N)cc(OC)c1OC the growth was 82.7% (inactive).
COc1ccc(C(=O)N2C=Cc3ccccc3C2C#N)cc1 (stereo unspecified) was tested, and the growth was 110% (inactive).
With COc1ccc(-c2nn(-c3cccc(Cl)c3)cc2-c2cc(-c3ccccc3)[nH]c(=O)c2C#N)cc1 the growth was 55.6% (inactive).
CCOC(=O)C1C(C(=O)OCC)C2C(=O)C3C(C(=O)OCC)C(C(=O)OCC)C3C(=O)C12 (stereo unspecified) was tested, and the growth was 105% (inactive).
For CC1=CC2C(C(O)CC3(C)C2CC(C)C32OCOC23COCO3)C2(C)C/C(=C/O)C(=O)C=C12 (stereo unspecified), the growth was 3.89% (active).
For CCN(CC)CCOc1cccc2c1C(=O)c1ccccc1C2=O, the growth was 80.6% (inactive).
For Cc1c2cnccc2c(C)c2c1oc1ccccc12, the growth was 72.8% (inactive).
O=C(Nc1ccc(NS(=O)(=O)c2ccc(F)cc2)cc1)C12CC3CC(CC(C3)C1)C2 was tested, and the growth was 89.6% (inactive).

From PubChem BioAssay (NCI)
